Assay outcomes deposited in PubChem BioAssay by National Center for Advancing Translational Sciences (NCATS).
This is a sample that favours compounds with a hit; in the whole collection about 2.4% have one here.
Pol beta inh: blocks human DNA polymerase beta activity | P06746 | Pol beta primer extension/strand displacement, fluorescence kinetic | Potency, µM (titrated, usually from 114 µM), for inactives: at the top dose activity change, negative = inhibition, usual class: inhibitors | actives 1.3% (n = 340,000) | AID 485314; further: on the % scale 0 is the no-effect control and ±100 the full control effect
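Values derive from four-parameter Hill fits of normalized kinetic data: reads at 0 and 10 min following addition of 50 nM substrate to 10 nM Pol beta preincubated 15 min with compound.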
Pol iota inh: inhibitors of human DNA polymerase iota; Q9UNA4; actives 1% (n = 390,000); AID 588590; Potency, µM (top dose mostly 115 µM), without a hit: at the highest dose activity, negative = inhibition, actives largely listed as inhibitors; Pol iota fluorescent replication assay, 10 min
Target sequence (Q9UNA4 whole entry, looked up): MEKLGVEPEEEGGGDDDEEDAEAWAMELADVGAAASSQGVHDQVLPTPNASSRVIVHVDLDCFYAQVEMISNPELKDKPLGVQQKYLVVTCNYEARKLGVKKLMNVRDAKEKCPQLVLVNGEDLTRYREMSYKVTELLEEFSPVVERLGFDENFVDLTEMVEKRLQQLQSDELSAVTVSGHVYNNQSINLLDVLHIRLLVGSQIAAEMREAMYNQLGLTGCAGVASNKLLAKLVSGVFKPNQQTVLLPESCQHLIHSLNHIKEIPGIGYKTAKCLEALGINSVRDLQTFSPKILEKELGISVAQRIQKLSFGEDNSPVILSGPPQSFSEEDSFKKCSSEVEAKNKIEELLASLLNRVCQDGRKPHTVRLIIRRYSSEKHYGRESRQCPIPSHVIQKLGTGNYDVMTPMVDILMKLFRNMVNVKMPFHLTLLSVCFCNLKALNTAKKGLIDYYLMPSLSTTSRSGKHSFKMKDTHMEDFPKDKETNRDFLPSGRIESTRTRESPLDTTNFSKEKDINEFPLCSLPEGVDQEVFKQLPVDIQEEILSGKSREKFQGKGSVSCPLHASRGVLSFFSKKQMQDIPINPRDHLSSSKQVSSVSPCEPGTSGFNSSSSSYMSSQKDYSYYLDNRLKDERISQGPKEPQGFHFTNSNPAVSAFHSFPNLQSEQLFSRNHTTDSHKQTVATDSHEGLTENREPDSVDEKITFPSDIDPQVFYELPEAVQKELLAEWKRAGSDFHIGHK
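Pol iota at 10 nM preincubated 15 min with compounds at room temperature; reaction started with fluorescent substrate, 50 nM final. Fluorescence read kinetically at 0 and 10 min; buffer-only wells as negative control.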
POLH inh: DNA polymerase eta (human) inhibition; Potency, µM (highest dose often 114 µM), inactives show top-dose activity change, negative = inhibition, most hits filed as inhibitors; Q9Y253; actives 1.2% (n = 390,000); recombinant Pol eta, fluorescent DNA replication assay; further: on the % scale 0 is the no-effect control and ±100 the full control effect
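Pol eta at 10 nM preincubated with compounds 15 min at room temperature; reaction started with fluorescent substrate (50 nM final) and read kinetically at 0 and 10 min.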
FEN1 inh: human FEN1 inhibition; Recombinant FEN1 flap cleavage, fluorescence, 15 min; Potency, µM (highest dose often 114 µM), for the others: at the highest dose activity change, negative = inhibition, actives largely listed as inhibitors; actives 0.35% (n = 390,000); further: on the % scale 0 is the no-effect control and ±100 the full control effect; nearly all actives have a fitted effect of over 65% in size
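In this screen, 50 nM flap DNA substrate was added to 10 nM FEN1 pretreated with compound for 15 min at room temperature; cleavage was followed with reads at 0 and 15 min, and Hill fitting gave concentration–response parameters.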
Pol kappa inh: inhibitors of human DNA polymerase kappa. Q9UBT6. purified Pol kappa, fluorescent DNA synthesis assay, 10 min. Potency, µM (doses to about 107 µM), for inactives: top-dose activity, negative = inhibition, most hits filed as inhibitors. actives 0.53% (n = 400,000); further: on the % scale 0 is the no-effect control and ±100 the full control effect
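First, compounds were pin-transferred onto 10 nM Pol kappa. After 15 min at room temperature, substrate was added to 50 nM final. Fluorescence was then measured kinetically at 0 and 10 min.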
WRN inhibitor: inhibitors of human WRN helicase; WRN helicase unwinding, fluorescent forked duplex, kinetic; AID 651768; Potency, µM (series often up to 114 µM), for inactives: top-dose activity change, negative = inhibition, hits mostly inhibitors; Q14191; actives 0.46% (n = 360,000); further: on the % scale 0 is the no-effect control and ±100 the full control effect; nearly all actives have a fitted effect of over 55% in size
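Screening of the MLSMR collection measured strand separation of a quenched forked DNA duplex (100 nM) by 20 nM WRN with 2 mM ATP, all final. Compounds were preincubated with enzyme 15 min at room temperature.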
* marks the source's active call; other numbers are inactive results; ? = inconclusive; nt = not tested or not shown; ! = a repeat was not active; [ ] = dose if it differs, or a comment. The call rests on the fitted dose curve; in most records, active means well fitted curve in the direction sought with a large enough effect; inconclusive means small, poorly fitted or top-dose-only effect, or another doubt; inactive means no such curve, though single readings can be large; an effect the other way counts as inactive or inconclusive. Potency means the concentration at half of the fitted maximal effect.

SMILES	Pol beta inh	Pol iota inh	POLH inh	FEN1 inh	Pol kappa inh	WRN inhibitor
CCCCn1c(SCC(=O)c2ccc(OC)cc2OC)nc2cc(S(N)(=O)=O)ccc21	39.8µM*	44.7µM*	25.1µM*	-11.2%	?	?
COc1cc2c(NC3CCN(C)CC3)nc(N3CCCN(C)CC3)nc2cc1OCC1CCCCN1 (configuration not stated)	nt	?	nt	20µM*	?	nt
COc1cc2nc(N3CCCN(C)CC3)nc(N(C)C)c2cc1OC	nt	?	nt	?	-23.2%	nt
CCC(NC(=O)CCc1c(C)c2cc3c(C)c(C)oc3cc2oc1=O)C(=O)N[C@@H](Cc1ccccc1)C(=O)O (some centres not stated)	31.6µM*	7.8%	?	-6.3%	12.2%	-24.8%
COc1ccc(N2CCN(S(=O)(=O)c3ccc4c(c3)CC(C)N4C(C)=O)CC2)cc1 (configuration not stated)	2.4%	0.5%	-12.4%	-5.8%	-16.3%	nt
CC(N)(C(=O)O)c1ccc(S(=O)(=O)O)cc1 (configuration not stated)	nt	nt	nt	nt	1.6%[19.4 µM]	nt
Nc1cccc(-c2nc3ccccc3[nH]2)c1	-9.3%	-11.2%	-13.3%	-15.7%	-9.5%	-4.8%
CN1CCN(c2ccnc(N(C)CCCCCCN)n2)CC1	nt	1.4%	nt	2.1%	-14.2%	nt
CCOC(=O)c1cc2c(=O)n3ccccc3nc2n(Cc2ccco2)c1=NC(=O)c1ccc(OC)cc1	33.3%	22.4µM*!	-16.0%	79.4µM*!	?	0.4%
CCc1ccc(C(=O)c2cn(CC(=O)Nc3cc(OC)cc(OC)c3)c3ccc(CC)cc3c2=O)cc1	-8.1%	17.6%	-8.8%	16.8%	-13.2%	nt
CCCNC(=O)Cn1sc2nc(C)cc(C)c2c1=O	-0.8%	26.5%	-25.6%	50.1µM*	6.1%	-15.2%[11.6 µM]
CCN(CC)c1ccc2cc(-c3nnc(-c4cccc(Cl)c4)o3)c(=O)oc2c1	31.2%	89.1µM*	-18.1%	-21.1%	?	nt
CCN(CC)C(=O)c1sc2c(c1C)c(=O)n(-c1ccc(C)c(C)c1)c(=O)n2Cc1cc(=O)n2c(C)cccc2n1	5.2%	-5.0%	-11.7%	-11.7%	2.5%[60.1 µM]	nt
CCOC(=O)c1[nH]c(C)c(C(=O)Nc2ccccc2F)c1C	-24.0%	-18.2%	25.1µM*	-1.0%	-4.9%	-2.1%
NC1=C(Br)C(=O)c2ncccc2C1=O	nt	11.2µM*	17.8µM*	-11.7%	-4.5%	?
CCOC(=O)/C=C1\CN(Cc2ccc(OC)cc2)S(=O)(=O)c2ccc(C(F)(F)F)cc21	nt	?	nt	-28.0%	-26.6%	nt
COc1cc(/C=N\NC(=O)c2ccc(C)nc2)ccc1OC(=O)c1ccc2c(c1)OCO2	20µM*	-12.4%	?	1.8%	2.7%	-14.9%
O=C(C[n+]1cccc2cccc(O)c21)c1ccc(F)cc1	nt	39.5%	nt	0.2%	1.3%	nt
O=C(CSc1ncnc2ccccc12)NCc1ccco1	25.1µM*	?	?	2.6%	-7.4%	-28.2%
N#Cc1c(-n2ncnc2-c2ccc(F)cc2)sc2c1CCCCC2	0.9%	5.0%	-19.8%	-11.0%	3.9%	nt
Cc1cccn2c(=O)c3cc(S(=O)(=O)c4ccccc4)c(=N)n(Cc4ccco4)c3nc12	8.91µM*	4.0%	-1.0%	3.6%	-29.5%	-10.4%
C/C=C1/C(=O)C[C@@H]2[C@H]3CCC4=CC(=O)CC[C@]4(C)[C@@H]3CC[C@]12C	nt	nt	nt	nt	3.1%[19.4 µM]	nt
COc1ccc(CNC(=O)CCc2c(C)c3cc4c(C)coc4cc3oc2=O)cc1	1.1%	?	11.6%	13.7%	9.9%	nt
Cc1nc2ccn(Cc3ccco3)c(=O)c2cc1C(=O)NCc1ccc(Cl)cc1	3.9%	6.9%	6.6%	12.8%	12.7%	nt
O=C(NCCc1ccccc1)C(c1cccs1)N(C(=O)c1csnn1)C1CC1 (configuration not stated)	20.7%	89.1µM*	-1.2%	-7.3%	-6.6%	7.8%
SMILES	Pol beta inh	Pol iota inh	POLH inh	FEN1 inh	Pol kappa inh	WRN inhibitor
O=[N+]([O-])c1cc(-c2ccc(/C=N\n3cnnc3)o2)cc([N+](=O)[O-])c1	56.2µM*	22.4µM*	?	-7.5%	?	-24.8%
Cc1cc(C)cc(NC(=O)Cn2nnc(C(=O)NCc3ccccc3Cl)c2N)c1	16.5%	?	-8.8%	2.8%	10.8%	-22.4%
Cc1nc(-c2ccc(O)c(O)c2)cs1	?	6.3%	-20.6%	-1.3%	-4.1%	-16.1%
COc1cc(/C=N/Nc2ccc(Cl)c(C(=O)O)c2)ccc1OC(=O)c1ccc(F)cc1	-9.4%	?	79.4µM*	?	-32.3%	-13.3%[11.6 µM]
C/C(=N/NC(=O)CNC(=O)/C=C/c1ccco1)c1ccc(Cl)cc1	22.4µM*	21.8%	-26.1%	1.0%	-12.5%	-17.0%
O=S(=O)(c1cccc2ccccc12)N1CCN(c2nc(-c3cccs3)nc3ccccc23)CC1	nt	-9.9%	nt	9.6%	-13.9%	nt
